GPR151 activ: activates the human receptor GPR151 | Q8TDV0 | PathHunter beta-arrestin GPR151 cells, luminescence | activation, % at 11.2 µM | 1% of 650,000 active | AID 1508602; in the data active means activation above about 4.9%;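 further: 0% = median of compound wells and 100% = cells with positive control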
Target sequence (Q8TDV0 whole entry, looked up): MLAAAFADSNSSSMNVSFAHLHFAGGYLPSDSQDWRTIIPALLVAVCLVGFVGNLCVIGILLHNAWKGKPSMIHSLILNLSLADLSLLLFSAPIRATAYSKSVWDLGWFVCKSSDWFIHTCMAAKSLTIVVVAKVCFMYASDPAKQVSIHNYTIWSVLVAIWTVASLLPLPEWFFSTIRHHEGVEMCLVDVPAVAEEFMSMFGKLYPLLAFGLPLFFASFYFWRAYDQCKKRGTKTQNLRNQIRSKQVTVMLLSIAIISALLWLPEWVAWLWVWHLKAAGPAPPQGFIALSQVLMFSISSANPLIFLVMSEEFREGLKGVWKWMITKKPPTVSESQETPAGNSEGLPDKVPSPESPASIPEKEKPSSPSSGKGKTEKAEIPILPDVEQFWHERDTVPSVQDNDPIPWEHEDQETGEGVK
MITF primary: human MITF inhibition, primary screen; O75030; AlphaScreen MITF homodimerization, bead proximity signal; inhibition, % at 2.6 µM; 0.91% of 650,000 active; AID 1259374; in the data active means inhibition above about 50%;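 further: 0% = vehicle wells with protein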
TEAD-YAP inh: TEAD-YAP interaction inhibition | inhibition, % at 9.12 µM | HEK-TIYL cells, TEAD-Gal4/YAP UAS-luciferase luminescence | 1.4% of 640,000 active | AID 1259422; in the data active means inhibition above about 32%;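 further: 0% = median of test compound wells and 100% = reference inhibitor wells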
FBW7 act: activators of human E3 ligase FBW7. Q969H0. AlphaScreen FBW7–phospho-cyclin E peptide binding, activator screen. normalized activity (activation), % at 26.1 µM. 0.13% of 650,000 active; in the data active means normalized activity above about 1.9%;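 further: purified mutant Fbw7 with reduced substrate affinity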
* hit, by the source's call. Hits are enriched below; roughly 3.5% of the tested compounds scored in any of these assays.

SMILES	GPR151 activ	MITF primary	TEAD-YAP inh	FBW7 act
COc1cc(Nc2nc(Nc3ccnn3C)nc3c2ncn3-c2ccsc2)cc(OC)c1OC	0.0	15.8	62.7*	0.0
O=C1/C(=C\c2ccc(-c3ccccc3[N+](=O)[O-])o2)SC(=Nc2ccccc2)N1c1ccccc1	-0.3	5.2	-12.8	0.0
O=C(C1CCN(Cc2ccccc2O)CC1)N1CCCCC1	-1.3	52.4*	0.0	0.3
COc1ccc(C(=O)OCc2cccc(Cl)c2)cc1	1.0	-7.3	2.3	0.3
CC1CC(C)(C)NC(=S)N1CC(=O)NCC1COc2ccccc2O1 (stereo unspecified)	0.4	-0.5	3.4	0.3
COc1cc(/C=C2/C(=O)Nc3ccccc32)cc(OC)c1O	1.1	0.9	-10.9	0.1
c1ccc(CNc2cc(-c3ccncc3)nc(-c3ccccn3)n2)cc1	-0.5	2.8	7.2	-0.8
Cc1nc2c(C(=O)N3CCCC3)c[nH]n2c(=O)c1Cc1ccc(Cl)cc1	-0.3	14.8	8.1	1.9*
O=C(N/N=C/c1cc(Cl)ccc1O)C(=O)Nc1ccccc1OC(F)(F)C(F)F	0.9	-5.8	79.2*	-0.2
Cc1ccc(-n2c(C)cc(/C=C3/C(=N)N4C=CSC4=NC3=O)c2C)c(C)c1	-0.7	-1.5	64.2*	-0.1
CCOc1cc(N2CCOCC2)c(OCC)cc1NC(=O)c1cc(Cl)c(Cl)cc1C(=O)O	-1.0	69.8*	17.9	-0.2
CN1C(=O)N(C)C(c2ccccc2Cl)C2=C1CC(C)(C)CC2=O (stereo unspecified)	0.8	0.9	-1.3	-0.2
CCc1c(C)nc2sc(C(=O)c3ccc(Br)cc3)c(N)c2c1C	0.5	-13.2	1.1	0.0
Cc1csc(-c2cnc3ccc(NCCCO)nn23)c1	0.9	15.8	34.4*	0.2
CC(=O)c1ccc(OCc2cc(C(=O)NC3(c4ccccc4)CC3)no2)cc1	-1.8	-10.9	-63.7	0.1
COc1ccccc1CNC(=O)c1ccc2cncc(-c3ccccc3)c2n1	-0.1	11.3	64.7*	0.2
O=C(CSc1nc(=O)n(CCCO)c2c1CCCC2)N1CCN(c2ccccc2)CC1	-1.4	8.1	6.2	0.2
Cc1cc(/C=C2/C(=N)N3C=CSC3=NC2=O)c(C)n1-c1ccc(Cl)cc1	4.5	-4.2	-4.9	0.0
CCC(C)NC(=O)c1sc2ncn(CC(=O)N3CCC(C)CC3)c(=O)c2c1C (stereo unspecified)	-0.3	-1.6	1.9	0.0
O=C(Nc1ccc(Nc2cc(-n3ccnc3)ncn2)cc1)c1ccccc1Cl	1.0	-2.9	40.6*	-0.1
CC1=NN(C(=O)c2ccccc2)C(C)(C)C1	0.0	-5.9	-4.8	-0.4
CCC[C@@H]1NC(=O)[C@@H]2C[C@H](NC(=O)NC3CCCCC3)CN2C1=O	-0.5	10.5	1.1	0.8
Cc1ccc([N+](=O)[O-])cc1NC(=O)c1ccccc1Cl	1.2	5.5	2.9	0.1
Fc1cccc2c1NC(c1ccccn1)C1CC=CC21 (stereo unspecified)	4.4	7.6	11.4	0.0
COc1cc(C2CC(=O)Nc3c2ccc2ccccc32)c(Br)c(OC)c1OC (stereo unspecified)	0.3	-17.5	59.0*	0.0
SMILES	GPR151 activ	MITF primary	TEAD-YAP inh	FBW7 act
CCCc1cc(C(=O)Nc2cccc(O)c2)no1	-4.7	7.2	74.4*	0.7
Clc1cccc(CN2CCN(c3ncccn3)CC2)c1	3.4	49.2	-3.9	0.2
FC1(F)Oc2ccc(Nc3nccc(-c4cncc(N5CCOCC5)c4)n3)cc2O1	-1.8	22.5	-2.6	0.5
Cn1c(SCC(N)=O)nnc1-c1cnccn1	0.8	8.0	-4.3	-0.2
Cc1cccc(CCNc2c(-c3ccccc3)c(=O)c2=O)c1	1.4	2.3	12.8	0.7
O=C(Cc1ccc(Cl)cc1)N1CCC(O)(c2cccnc2)CC1	0.9	18.5	9.2	0.2
c1ccc(-n2cnc3c(NCCN4CCOCC4)nc(Nc4ccc(N5CCOCC5)cc4)nc32)cc1	4.1	18.0	58.9*	-0.2
CNC(=O)c1ccccc1Nc1nc(Nc2ccc(N3CCOCC3)c(F)c2)ncc1Cl	1.8	-3.0	63.0*	0.0
CCc1ccc(OCCn2ccnc2)cc1	-0.2	30.5	-1.9	0.0
O=C(Nc1cccc(Cl)c1)c1ccc2c(=O)n(-c3ccccc3)c(SCc3cccc([N+](=O)[O-])c3)nc2c1	0.8	12.2	6.9	0.2
COc1cc(OC)cc(C(=O)Nc2nc(-c3ccccn3)cs2)c1	0.0	17.8	49.1*	-0.3
Cc1ccc(NC(=O)CSc2nc3[nH]ncc3c(=O)n2-c2ccccc2)cc1Cl	-1.0	10.2	14.2	0.1
Cc1cc([N+](=O)[O-])nn1CC(=O)Nc1cccc(F)c1C#N	0.5	6.0	36.4*	0.3
CCCCN(C)C(=O)c1sc2nc(C)nc(N3CCN(c4ccccn4)CC3)c2c1C	1.2	-11.6	18.8	-0.1
COc1ccc(C(=O)Nc2ccnn2C2CCN(Cc3ccon3)CC2)cc1	-0.7	1.6	14.3	-0.2
Cc1cc(Br)cc(C)c1OCC(=O)Nc1ccccc1C(N)=O	1.1	8.2	-21.8	0.1
CCOCCCNC(=O)c1ccc2c(c1)N=C(CC)c1ccccc1S2	0.0	7.8	58.3*	0.3
NNC(=O)/C(=C/c1ccc([N+](=O)[O-])cc1)NC(=O)c1ccco1	0.3	-0.9	50.1*	-0.2
COC(=O)C1=C(N)N2C(=O)C(C)SC2=C(C(=O)OC)C1c1ccccc1F (stereo unspecified)	2.8	2.2	-0.4	0.2
CCOC(=O)C1CCN(c2nc(C)nc3c2CNCC3)CC1	-0.5	-12.0	-0.6	0.1
COc1cc(NC(=O)C2CC(=O)c3ccccc3C2)ccc1-c1cn[nH]c1 (stereo unspecified)	0.7	-4.3	48.4*	-0.1
COc1ccc(Nc2nc(C)cc(NCc3cccc(C(F)(F)F)c3)n2)cc1	-0.4	5.7	37.6*	0.0
COc1ccc(OCC(=O)Nc2cc(-c3nc4cc(C(C)C)ccc4o3)ccc2Cl)cc1	0.0	-6.6	70.0*	-0.1
CN1CCN(c2ccc(-c3cccc(Cl)c3)cn2)CC1	-4.6	7.7	54.3*	0.5
CCCNC(=O)c1cccc(Nc2ccnn2C)n1	0.0	26.8	4.9	0.1
SMILES	GPR151 activ	MITF primary	TEAD-YAP inh	FBW7 act
COc1ccc2sc(Nc3nc(-c4ccccn4)cs3)nc2c1	3.6	24.9	36.6*	-1.2
c1cc(N2CCOCC2)ccc1Nc1nc(-c2ccc(N3CCOCC3)nc2)nc2c1ncn2C1CCCCC1	-1.5	24.8	1.4	-0.1
Cc1nc(C)n(-c2ccc(Nc3nccc(N(C)Cc4ccccc4)n3)cc2)n1	0.4	23.7	50.7*	0.9
CCN(CC)CCCNC(=O)c1cc([N+](=O)[O-])ccc1Cl	1.3	13.8	-2.3	0.0
CCCCN1CCN(c2ccc(C(F)(F)F)cn2)C1=O	4.8	4.8	-27.5	0.2
Cc1cccc(N(C)c2ccnc3c(-c4cccc(CO)c4)cnn23)c1	0.5	-3.6	76.4*	-0.1
O=C(NCc1ccco1)c1cc([N+](=O)[O-])ccc1N1CCCCC1	2.6	13.8	8.8	-0.1
Cc1ccc(NC(=O)c2cnn3ccccc23)cc1C	-3.3	-5.3	65.5*	-0.1

Screening data (PubChem BioAssay)
